# Screens as filed in PubChem.
# G9a block: G9a (human) methyltransferase inhibition; Q96KQ7; G9a H3K9 monomethylation, AlphaScreen, 2 h; Potency, µM (series often up to 102 µM), inactives show at the highest dose activity, negative = inhibition, most hits filed as inhibitors; actives 8.8% (n = 350,000); note: potency is the fitted concentration of half-maximal effect; % is set by controls: 0 for no effect and ±100 for the full control effect; nearly all actives have a fitted effect of over 75% in size
#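 G9a (20 nM) was preincubated 15 min with compound, then reacted 2 h at room temperature with 500 nM biotin-H3K9 peptide and 20 µM SAM. Monomethyl-H3K9 detected by AlphaScreen using anti-H3K9me1 antibody.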
# JMJD2A Tudor inh: blocks the human JMJD2A Tudor domain; AlphaScreen JMJD2A-Tudor / H3K4me3 peptide binding; Potency, µM (titrated, usually from 114 µM), for inactives: at the top dose activity change, negative = inhibition, actives largely listed as inhibitors; actives 4.4% (n = 390,000); AID 504339; note: potency is the fitted concentration of half-maximal effect; % is set by controls: 0 for no effect and ±100 for the full control effect; nearly all actives have a fitted effect of over 50% in size
# Target sequence (O75164 whole entry, looked up, the tested form may be a part): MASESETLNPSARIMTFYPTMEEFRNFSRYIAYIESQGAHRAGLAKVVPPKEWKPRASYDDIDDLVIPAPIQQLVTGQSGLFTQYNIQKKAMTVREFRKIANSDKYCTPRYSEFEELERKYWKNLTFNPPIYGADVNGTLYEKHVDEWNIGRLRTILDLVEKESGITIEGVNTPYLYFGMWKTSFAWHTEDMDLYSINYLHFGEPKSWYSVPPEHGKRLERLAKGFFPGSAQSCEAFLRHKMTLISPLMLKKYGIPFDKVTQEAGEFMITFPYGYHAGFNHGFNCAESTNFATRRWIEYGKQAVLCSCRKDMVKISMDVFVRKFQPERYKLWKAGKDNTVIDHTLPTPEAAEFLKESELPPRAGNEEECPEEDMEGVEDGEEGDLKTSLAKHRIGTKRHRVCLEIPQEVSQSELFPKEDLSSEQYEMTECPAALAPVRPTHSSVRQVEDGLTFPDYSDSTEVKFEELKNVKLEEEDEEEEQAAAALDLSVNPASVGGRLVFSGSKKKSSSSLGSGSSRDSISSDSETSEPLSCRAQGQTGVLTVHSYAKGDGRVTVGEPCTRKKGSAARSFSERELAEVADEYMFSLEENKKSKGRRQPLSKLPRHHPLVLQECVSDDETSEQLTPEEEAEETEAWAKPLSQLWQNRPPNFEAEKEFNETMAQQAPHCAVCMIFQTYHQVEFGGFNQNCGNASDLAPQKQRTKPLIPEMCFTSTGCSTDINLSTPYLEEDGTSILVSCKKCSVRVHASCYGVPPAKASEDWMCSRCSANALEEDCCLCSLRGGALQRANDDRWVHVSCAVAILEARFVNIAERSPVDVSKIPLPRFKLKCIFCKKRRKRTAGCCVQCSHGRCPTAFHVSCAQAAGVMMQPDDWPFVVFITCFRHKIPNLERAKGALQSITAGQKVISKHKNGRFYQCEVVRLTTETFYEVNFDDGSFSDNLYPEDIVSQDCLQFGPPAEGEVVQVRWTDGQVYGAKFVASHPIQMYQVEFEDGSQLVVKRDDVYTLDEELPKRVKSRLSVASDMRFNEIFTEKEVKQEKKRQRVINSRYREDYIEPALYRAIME
# Six1-Eya2 inh: Six1/Eya2 interaction inhibition; Q15475+O00167; AlphaScreen GST-Six1/His-Eya2 binding, biochemical; stronger effect = lower value; activity change, % (concentration not given with the values); actives 0.56% (n = 360,000); AID 651725; in the data active = activity change below about -65%; inconclusive = mostly about -30% to -63%; note: % is set by controls: 0 for no effect and ±100 for the full control effect
#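 Six1/Eya2 binding was read as AlphaScreen signal after compounds were pinned into GST-Six1 plus His-tagged Eya2 (5X stock 250/500 nM) in pH 8.0 Tris/NaCl/TCEP buffer, beads added, then incubated 1 h, 37 C, dark.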
# HP1b binding inh: HP1-beta chromodomain-methylated histone interaction inhibition; AlphaScreen HP1-beta / biotin-H3K9me3 peptide binding; Potency, µM (doses to about 114 µM), without a hit: at the highest dose activity change, negative = inhibition, actives largely listed as inhibitors; actives 0.56% (n = 390,000); AID 540317; note: potency is the fitted concentration of half-maximal effect; nearly all actives have a fitted effect of over 70% in size
#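 AlphaScreen: HP1-beta (50 nM) preformed 30 min with biotin-H3(1-18)K9me3 peptide (50 nM) in PBS pH 7.4, 0.01% Tween-20. Compound added for 30 min at RT, then streptavidin donor/nickel chelate acceptor beads (10 ug/mL) for 30 min.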
# CtBP-E1A inh: CtBP/E1A binding inhibition. AlphaScreen GST-E1A/His-CtBP binding, 1536-well; stronger effect = lower value. activity change, % (concentration not given with the values). actives 0.49% (n = 340,000). AID 651724; in the data active = activity change below about -65%; inconclusive = mostly about -30% to -63%; note: % is set by controls: 0 for no effect and ±100 for the full control effect
#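 AlphaScreen with 125 nM GST-E1A and 125 nM His-CtBP (5X stocks) in Tris pH 8.0, 300 mM NaCl, BSA, Tween 20, TCEP. Compounds preincubated 2 h at 37 deg C, then glutathione donor/nickel acceptor beads added for 1 h at 37 deg C in dark.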
# BAZ2B block: BAZ2B (human) inhibition | Potency, µM (titrated, usually from 114 µM), for the others: at the highest dose activity change, negative = inhibition, most hits filed as inhibitors | actives 4.4% (n = 360,000) | AlphaScreen BAZ2B-H3K14Ac peptide displacement | Q9UIF8; note: potency is the fitted concentration of half-maximal effect; % is set by controls: 0 for no effect and ±100 for the full control effect; nearly all actives have a fitted effect of over 60% in size
#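 Complex of BAZ2B and biotin-H3K14Ac (50 nM apiece) forms over 30 min at RT, then faces library compounds up to 110 uM for another 30 min; AlphaScreen beads added, 20 min dark incubation, luminescence read.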
# Active calls of the source: *; ? = inconclusive; / = no result shown; [ ] = remark or other dose. Compounds with a hit are over-represented: about 10% of the library has one in this group of screens. Unless noted, calls come from the whole dose curve; as a rule, active = well fitted inhibition curve with a large enough effect; inconclusive = small, poorly fitted or top-dose-only effect; inactive = no such curve, though single readings can be large or run the other way.
SMILES,G9a block,JMJD2A Tudor inh,Six1-Eya2 inh,HP1b binding inh,CtBP-E1A inh,BAZ2B block
O=C(CSc1ccccc1C(=O)N1CCN(c2ccccc2)CC1)N1CCCC1,13µM*,3%,-2,43%,7,-5%
Cc1ccc(-n2ncc3c2CC(C)(C)CC3NC(=O)CCc2c(C)noc2C)cc1 (stereo not drawn),7%,2%,0,24%,4,-2%
O=C(CCC1CCCN(C(=O)c2ccc3c(c2)OCCO3)C1)NCc1ccccc1F (stereo not drawn),5%,-4%,-1,53%,0,-1%
COc1ccc(NCC(=O)N/N=C/c2c(C)nn(Cc3ccccc3)c2Cl)cc1,?,?,?,-28%,-24,45µM*
CCCOc1ccc(N2C(=O)CC(NCC#N)C2=O)cc1 (stereo not drawn),60%,-3%,10,18%,7,1%
O=C(O)c1ccccc1C(=O)OCCCc1ccncc1,14%[2.33 µM],-27%,1,39%,5,7%
COc1ccc(Cc2c3cc(OC)c(OC)cc3cc[n+]2C)cc1OC,-132%[59 µM],22µM*,1,?,0,-34%
COc1ccc2c(c1)C(=O)N(c1ccccc1OC)C(=O)C2(C)C,5%[59 µM],-4%,1,18%,3,0%
O=C(NCc1ccc(F)cc1)c1cc2cccc3c2n1CCS3,-1%[59 µM],16%,/,73%,/,25%
COc1ccc(-c2cc(=O)c3ccccc3o2)cc1,19%[12.7 µM],-21%,2,28%,1,2%
COc1ccc(-c2coc3c(C(=O)NCC4CC4)cccc23)c(C)c1,/,/,-2,/,2,/
COc1cc(O)ccc1C1CC(=O)Nc2c1c(=O)nc(SCc1ccccc1C)n2C (stereo not drawn),2%[59 µM],-23%,/,31%,/,-22%
CCOc1ccc(-n2c(-c3ccccc3)c[nH]c2=S)cc1,1.3µM*,?,-16,25%,-2,-11%
CCCCOC(=O)C(C)Nc1n[nH]c(=S)[nH]c1=O (stereo not drawn),?,11µM*,1,-11%,4,?
COc1ccc(CCNC(=O)C(=O)NCC2CCCN2S(=O)(=O)c2ccccc2)cc1OC (stereo not drawn),?,-17%,-7,18%,6,-5%
Cc1cc(C(=O)Nc2nc(-c3ccccn3)cs2)ccc1[N+](=O)[O-],40µM*,-29%,-71*,11%,-14,28µM*
Cc1ccc(NCc2ccccc2O)c(C)c1,45µM*,?,-18,-8%,-19,32µM*
S=c1nc(-c2cc(Cl)cc(Cl)c2)[nH][nH]1,22µM*,79µM*,1,-1%,-1,-5%
CCN(CC)CCCNC(=O)c1ccc2c(c1)sc1nc(-c3ccc(C)cc3)cn12,11µM*,?,/,-10%,/,40µM*
CCOC(=O)N1CCN(C(=O)c2ccc(S(=O)(=O)Nc3ccc(C)cc3)cc2)CC1,/,-19%,5,34%,-12,/
Cc1ccsc1/C=N/n1c(-c2ccco2)n[nH]c1=S,0.79µM*,7.1µM*,0,-10%,3,-21%[57.1 µM]
Cc1[nH]c2ccc(C(=O)NCCCN3CCCCC3)cc2c1C,4%,-1%,20,57%,/,?
O=C(CSc1ccc2c(c1)OCCO2)Nc1ccc(Cl)cn1,10%[59 µM],5%,-1,50%,11,34%
CCn1c(CNc2cccc(C(F)(F)F)c2)n[nH]c1=S,/,50µM*,1,22%,6,-11%
CC(OCC(O)CN1CCN(S(=O)(=O)c2ccc(Cl)cc2)CC1)c1ccc(Cl)cc1 (stereo not drawn),/,/,-4,/,-6,/
SMILES,G9a block,JMJD2A Tudor inh,Six1-Eya2 inh,HP1b binding inh,CtBP-E1A inh,BAZ2B block
CN(Cc1cccs1)C(=O)/C=C/c1ccccc1[N+](=O)[O-],-8%,-4%,2,13%,-1,-4%
O=C(NCN1CCc2ccccc2C1)c1ccccc1,17%[59 µM],-16%,4,19%,2,9%
Cc1ccc2nc(/C(C#N)=C\c3ccc(N4CCCCC4)c([N+](=O)[O-])c3)[nH]c2c1,14µM*,5.6µM*,?,?,-14,45µM*
COc1ccc(C2CC(=O)c3cc(-c4nc(-c5cccc(Cl)c5)cs4)c(=O)[nH]c3C2)cc1 (stereo not drawn),-7%[59 µM],-1%,/,53%,/,1%
Cc1c(Cl)cccc1NC(=O)Nc1nnc(N(C)Cc2ccccc2)s1,-9%[59 µM],-24%,/,20%,/,-4%
CN1CCC(=NNc2ccc(S(=O)(=O)N3CCOCC3)cc2[N+](=O)[O-])CC1,-22%[59 µM],-26%,-2,-12%,1,-12%
O=C(N1CCOCC1)N1CCN(S(=O)(=O)c2ccc(Cl)cc2)C1,18%[59 µM],5%,-7,18%,4,0%
COC(=O)/C(C#N)=C1/C=Cc2ccccc2N1,51%,19%,7,81%,16,-3%
CC1CCN(C(=O)c2cc(-c3cccc(Cl)c3)on2)CC1,7%[59 µM],31%,/,57%,/,95%
CCOc1cc(-c2nc(-c3ccc(-c4ccccc4)nc3OCC)no2)cc(OCC)c1OCC,-4%[59 µM],0%,/,42%,/,-3%
COc1ccc(NC(=O)CN2C(=O)/C(=C3\SC(=S)N(CCC(=O)O)C3=O)c3ccccc32)cc1,5%,?,-1,0%,-10,-33%
NS(=O)(=O)c1ccc(CCNC(=O)CNCCc2ccc(C(F)(F)F)cc2)cc1,-1%,18µM*,7,-7%,/,50µM*
CCC1CCCCN1Cc1ccc(OC)c(C)c1 (stereo not drawn),50µM*,7.1µM*,5,?,7,56µM*
c1ccc(-c2nc(NCCCn3ccnc3)c3oc4ccccc4c3n2)cc1,18µM*,?,?,-20%,-68*,45µM*
S=c1sscc1-c1ccccc1,/,32µM*,-70*,20µM*,-81*,/
COc1ccc(CN2CCOCC2)cc1,12%,-13%,11,27%,10,?
CC(C)C(C)NC(=O)COn1nnc2ccc(S(=O)(=O)N3CCOCC3)cc21 (stereo not drawn),28%[12.7 µM],11%,2,39%,/,-1%
COc1ccccc1Nc1cc(C(=O)N2CCc3ccccc3C2)c2ccccc2n1,9%,/,/,/,/,-12%
COc1ccc(S(=O)(=O)N(CCCN2CCCC2=O)Cc2cc3cc(C)c(C)cc3[nH]c2=O)cc1,6%,-5%[11.4 µM],2,50%,6,-1%
COCCn1nnnc1C(c1cccc(OC)c1OC)N1CCN(C(=O)c2ccco2)CC1 (stereo not drawn),50µM*,-10%,-1,29%,6,-18%
Cc1cccc(CN2CCN(CC(=O)NCCc3ccc(Cl)cc3)C2=O)c1,1%[59 µM],-18%,/,7%,/,-4%
